# Source: the supplement of paper PMC6522484
# “And” between values parts separate entries of the source, which are not always exact repeats. Identical values can stand only once. ± gives the standard deviation of the averaged measurements.
# Key:
# [1] = test system: DLD1; assay: cell viability (CellTiter-Glo) relative to plate median (fraction of plate median); higher = more viable cells; conditions: 5 µM; treatment time 24 h; reporter: 7TFP
# Outline: (§1)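 For this screen, colorectal cancer cell lines carrying stable lentiviral TCF/Wnt firefly luciferase reporters, either 7TFP or TCF4/Wnt, were seeded into 384-well plates. A day's wait of 24 h preceded addition of library compounds at a final 5 µM, which stayed on the cells for 24 h. Firefly luciferase or CellTiterGlo luminescence, read on parallel plates, was normalised to the plate median per well, and the reported value is the mean of two independent replicates.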
# [2] = test system: HCT116; assay: as above; conditions: 5 µM; treatment time 24 h; reporter: TCF4/Wnt
# Outline: as §1
# [3] = test system: SW480; assay: as above; conditions: 5 µM; treatment time 24 h; reporter: 7TFP
# Outline: as §1
# [4] = test system: DLD1; assay: TCF/Wnt firefly luciferase reporter signal relative to plate median (fraction of plate median); higher = higher Wnt reporter signal; conditions: 5 µM; treatment time 24 h; reporter: 7TFP
# Outline: as §1
# [5] = test system: SW480; assay: as above; conditions: 5 µM; treatment time 24 h; reporter: 7TFP
# Outline: as §1
SMILES,cell viability [1],cell viability [2],cell viability [3],TCF/Wnt firefly luciferase reporter signal [4],TCF/Wnt firefly luciferase reporter signal [5]
C[C@]12CCC(=O)C=C1CC[C@@H]1[C@@H]2[C@@H](O)C[C@@]2(C)[C@H]1CC[C@]2(O)C(=O)CO,1.06 ± 0.071,1.05 ± 0.057,1.04 ± 0.028,0.951 ± 0.11,0.935 ± 0.04
CC(=O)O[C@H]1CC[C@]2(C)[C@H]3C(=O)C=C4[C@@H]5[C@@H](C)[C@H](C)CC[C@]5(C(=O)O)CC[C@@]4(C)[C@]3(C)CC[C@H]2C1(C)C,1.005 ± 0.0071,1.05,0.993 ± 0.011,1 ± 0.16,1.09 ± 0.028
Cc1ccccc1C(OCCN(C)C)c1ccccc1 (stereo not given),1.07 ± 0.13,0.894 ± 0.15,1.01 ± 0.039,1.085 ± 0.0071,1.12 ± 0.085
O=C(O)c1c[nH]c2ccccc12 [Indole-3-carboxylic acid],0.977 ± 0.011,0.868 ± 0.083,0.9405 ± 0.005,0.83 ± 0.12,0.968 ± 0.21
O=C(O)CN1C(=O)c2cccc3cccc(c23)C1=O,0.996 ± 0.034,0.967 ± 0.017,1.005 ± 0.0071,0.964 ± 0.12,1.09 ± 0.042
O=C1c2ccccc2C(=O)C1c1ccccc1,1.02,1.02 ± 0.048,1.02,1.12 ± 0.014,1.15 ± 0.071
COC(=O)C[C@H]1C(C)(C)[C@@H](O)[C@@H]2CC3=C4C=C(OC)O[C@@H](c5ccoc5)[C@]4(C)CCC3[C@@]1(C)C2=O (stereo partly drawn) [3-DEOXO-3beta-HYDROXYMEXICANOLIDE 16-ENOL ETHER],0.931 ± 0.11,0.91 ± 0.036,0.919 ± 0.018,0.946 ± 0.07,0.921 ± 0.064
O=C(O)c1ccc2c(c1)OCO2,0.927 ± 0.12,1.09 ± 0.078,0.948 ± 0.033,0.927 ± 0.022,0.866 ± 0.12
CC(C)Oc1ccc2c(=O)c(-c3ccccc3)coc2c1,0.972 ± 0.013,1.05 ± 0.083,1.01 ± 0.021,1.24 ± 0.21,0.949 ± 0.34
C=CC(C)(O)CCC1C(=C)CC(O)C2C(C)(C)CCCC12C (stereo not given),0.995 ± 0.0071,0.865 ± 0.1,0.996 ± 0.0057,0.922 ± 0.15,0.927 ± 0.1
O=C(O)[C@H](O)[C@@](O)(Cc1ccc(O)cc1)C(=O)O,0.954 ± 0.08,0.962 ± 0.082,0.955 ± 0.021,1.005 ± 0.0071,0.923 ± 0.11
Oc1c(Cl)cc(Cl)cc1Sc1cc(Cl)cc(Cl)c1O,1.03 ± 0.058,1.01 ± 0.022,0.99 ± 0.043,0.979 ± 0.059,0.959 ± 0.048
Cn1c(=O)c2nc(C3CCCC3)[nH]c2n(C)c1=O,1.07 ± 0.064,1.05 ± 0.1,1.02 ± 0.047,1.01 ± 0.17,0.968 ± 0.039
CCC(C)(C)C(=O)O[C@H]1C[C@@H](C)C=C2C=C[C@H](C)[C@H](CC[C@@H]3C[C@@H](O)CC(=O)O3)[C@H]21,0.864 ± 0.23,0.8745 ± 0.005,0.99 ± 0.071,0.902 ± 0.34,0.827 ± 0.41
CON,1.03 ± 0.093,1.01 ± 0.046,0.984 ± 0.018,0.982 ± 0.04,0.981 ± 0.027
CC1(C)OC(=O)NC1=O,0.893 ± 0.18,0.9705 ± 0.0064,0.965 ± 0.092,1.08 ± 0.11,0.932 ± 0.14
Cc1cc(=O)oc2c(O)c(O)ccc12,0.961 ± 0.17,0.943 ± 0.03,0.925 ± 0.044,0.869 ± 0.08,0.944 ± 0.0071
COc1ccc(C(=O)CC(=O)O)c2c1C=CC(C)(C)O2,1 ± 0.013,0.978 ± 0.19,0.961 ± 0.098,0.991 ± 0.056,0.859 ± 0.042
Oc1ccc2c(c1)O[C@H](c1ccc(O)c(O)c1)[C@@H](O)C2,1.07 ± 0.014,1.04 ± 0.028,1.05 ± 0.096,0.926 ± 0.058,0.9675 ± 0.005
O=C1CCc2cc(OCCCCc3nnnn3C3CCCCC3)ccc2N1,0.979 ± 0.03,1.09 ± 0.028,1.035 ± 0.0071,1.03 ± 0.021,0.987 ± 0.075
O=C(O)CCCC[C@@H]1SC[C@@H]2NC(=O)N[C@@H]21,1.03 ± 0.063,0.954 ± 0.04,0.948 ± 0.0042,0.982 ± 0.022,0.963 ± 0.0042
COc1ccc(-c2coc3c(OC)c(OC)cc(O)c3c2=O)cc1,1.01 ± 0.017,1.07 ± 0.014,0.995 ± 0.021,1.08 ± 0.064,0.98 ± 0.042
CCCCC(=O)O[C@]1(C(=O)CO)CC[C@H]2[C@@H]3CCC4=CC(=O)CC[C@]4(C)[C@H]3[C@@H](O)C[C@@]21C,0.981 ± 0.084,1.02 ± 0.11,0.96 ± 0.013,1.02 ± 0.11,0.997 ± 0.061
CC/C(=C(\c1ccccc1)c1ccc(OCCN(C)C)cc1)c1ccccc1,1.08 ± 0.05,1.04 ± 0.064,1.05 ± 0.021,0.872 ± 0.15,0.859 ± 0.14
O=C(c1ccccc1)c1ccc2n1CCC2C(=O)O (stereo not given),1.03 ± 0.095,0.929 ± 0.16,1 ± 0.023,0.911 ± 0.066,0.924 ± 0.021
O=C(O[C@@H]1Cc2c(O)cc(O)cc2O[C@@H]1c1cc(O)c(O)c(O)c1)c1cc(O)c(O)c(O)c1,1.03 ± 0.035,1.01 ± 0.048,1.08 ± 0.014,0.974 ± 0.037,0.916 ± 0.014
COC(=O)[C@H]1[C@H]2C[C@H]3c4[nH]c5cc(OC)ccc5c4CCN3C[C@H]2C[C@@H](OC(=O)c2cc(OC)c(OC)c(OC)c2)[C@@H]1OC,0.96 ± 0.057,1 ± 0.11,0.905 ± 0.011,1.18,0.9565 ± 0.0021

SMILES,cell viability [1],cell viability [2],cell viability [3],TCF/Wnt firefly luciferase reporter signal [4],TCF/Wnt firefly luciferase reporter signal [5]
CO[C@@]12[C@H](COC(N)=O)C3=C(C(=O)C(C)=C(N)C3=O)N1C[C@@H]1N[C@@H]12,1.12 ± 0.057,1.01,1.25 ± 0.021,0.974 ± 0.094,0.843 ± 0.13
C=C(C)[C@@H]1CC[C@]2(C(=O)O)CC[C@]3(C)[C@H](CC[C@@H]4[C@@]5(C)CC[C@H](O)C(C)(C)[C@@H]5CC[C@]43C)[C@@H]12,1.03 ± 0.021,1.09,1.005 ± 0.0071,1.055 ± 0.0071,1.01 ± 0.014
CC(C)c1c(O)ccc2c1CC[C@H]1C(C)(C)CCC[C@]21C,1.16 ± 0.12,1 ± 0.13,1.03 ± 0.076,0.855 ± 0.11,0.996 ± 0.035
CN1C(C(=O)Nc2ccccn2)=C(O)c2ccccc2S1(=O)=O,0.97 ± 0.057,0.975 ± 0.036,0.92 ± 0.061,1.1 ± 0.071,1.14
COC(=O)c1c(C)cc(O)cc1O,0.999 ± 0.03,0.837 ± 0.23,1 ± 0.037,1.15 ± 0.014,0.984 ± 0.11
CCn1cc(C(=O)O)c(=O)c2cc(F)c(N3CCNCC3)nc21,1.05 ± 0.064,0.98 ± 0.071,1.05 ± 0.083,1.065 ± 0.0071,1.04 ± 0.028
CC(C)[N+]1(C)[C@@H]2CC[C@H]1C[C@@H](OC(=O)C(CO)c1ccccc1)C2 (stereo not given in full),1.02 ± 0.13,0.989 ± 0.16,0.953 ± 0.065,1 ± 0.013,0.935 ± 0.076
CC(=O)OCC(=O)[C@@]1(O)CC[C@H]2[C@@H]3CCC4=CC(=O)CC[C@]4(C)[C@@]3(F)[C@@H](O)C[C@@]21C,0.975 ± 0.027,1.07 ± 0.085,0.995 ± 0.022,1.06,1.07 ± 0.11
Cc1cn[nH]c1,0.959 ± 0.021,0.939 ± 0.018,1.01 ± 0.021,0.768,0.892 ± 0.11
"COC(=O)C[C@H]1C(C)(C)[C@@H](O)[C@@H]2CC3=C4CC(O)O[C@@H](c5ccoc5)[C@]4(C)CCC3[C@@]1(C)C2=O (stereo partly drawn) [3,16-DIDEOXYMEXICANOLIDE-3beta-DIOL]",1.1 ± 0.085,1.04 ± 0.042,1.035 ± 0.0071,1.02 ± 0.15,0.896 ± 0.076
CC(=O)N1CCN(c2ccc(OCC3COC(Cn4ccnc4)(c4ccc(Cl)cc4Cl)O3)cc2)CC1 (stereo not given),0.997 ± 0.033,0.9685 ± 0.005,0.901 ± 0.012,1.05 ± 0.05,1.01 ± 0.061
Cc1cc(-n2c(=O)[nH]c(=O)n(C)c2=O)ccc1Oc1ccc(SC(F)(F)F)cc1,0.946 ± 0.052,1 ± 0.023,0.952 ± 0.016,0.926 ± 0.013,1.04 ± 0.06
CC(=O)Oc1ccccc1C(=O)O,1.01 ± 0.035,1.02 ± 0.031,1.025 ± 0.0071,1.05 ± 0.014,0.97 ± 0.14
CC(=O)NCCc1ccc(O)cc1 [N-(p-Hydroxyphenyl)ethylacetamide],1.02 ± 0.04,1.09 ± 0.057,1.06 ± 0.021,0.99 ± 0.099,1.14 ± 0.021
COC(=O)C1=C(C)NC(C)=C(C(=O)OC)C1c1ccccc1[N+](=O)[O-],1.05 ± 0.14,0.995 ± 0.11,1.06 ± 0.028,1.04 ± 0.11,1.06 ± 0.078
C[C@H](CCC(=O)O)[C@H]1CC[C@H]2[C@@H]3C(=O)C[C@@H]4CC(=O)CC[C@]4(C)[C@H]3CC(=O)[C@]12C,0.956 and 0.954,0.911 and 0.941,0.912 and 0.967,0.894 and 1.06,1.05 and 1.15
COc1ccc(-c2cc(C(F)F)nn2-c2ccc(S(N)(=O)=O)cc2)cc1F,0.869 ± 0.086,1.01 ± 0.014,1.04 ± 0.057,0.983 ± 0.025,0.995 ± 0.078
O=C(CCCCCCCCCCCCC1CCCC1)Nc1ccc(S(=O)(=O)c2ccc(NC(=O)CCCCCCCCCCCCC3CCCC3)cc2)cc1,1.02 ± 0.062,1.04 ± 0.087,1.03 ± 0.028,1.01 ± 0.12,1 ± 0.036
COC(=O)Nc1nc2cc([S+]([O-])c3ccccc3)ccc2[nH]1 (stereo not given),0.921 ± 0.093,0.869 ± 0.054,1.01 ± 0.08,0.983 ± 0.052,0.885 ± 0.12
CC(=O)O[C@]1(C(C)=O)CC[C@H]2[C@@H]3C[C@H](C)C4=CC(=O)CC[C@]4(C)[C@H]3CC[C@@]21C,1.03 ± 0.014,0.989 ± 0.0099,0.96 ± 0.018,0.971 ± 0.18,1 ± 0.035
O=C1C=C(O)C(=O)c2ccccc21,1.025 ± 0.0071,1.06 ± 0.035,1.02 ± 0.047,0.947 ± 0.09,0.985 ± 0.11
O=C(/C=C/c1ccccc1)c1ccc(O)cc1,0.834 ± 0.11,0.906 ± 0.047,0.898 ± 0.013,0.88 ± 0.1,0.976 ± 0.2
CC(=O)O[C@@H]1CC2C(C)(C)[C@H](O)CC[C@]2(C)C2CC[C@@]3(C)[C@H](c4ccoc4)OC(=O)C4OC43[C@@]21C (stereo partly drawn) [alpha-DIHYDROGEDUNOL],1.03 ± 0.028,1.01 ± 0.032,1.03,1.02 ± 0.18,0.954 ± 0.025
N[C@@H](C(=O)O)[C@@H](O)[C@H](O)[C@H](O)CO,0.989 ± 0.073,0.95 ± 0.021,1.01 ± 0.02,1 ± 0.14,0.996 ± 0.034
O=C1NC(Cc2ccc(O)cc2)C(=O)NC1Cc1ccc(O)cc1 (stereo not given) [Cyclo(tyrosyltyrosyl)],0.902 ± 0.091,0.942 ± 0.11,0.953 ± 0.011,1.04 ± 0.057,0.98 ± 0.023
C[C@@]12C[C@@]3(O)O[C@@H](O1)[C@]1(COC(=O)c4ccccc4)[C@H]3C[C@@]12O[C@@H]1O[C@H](CO)[C@@H](O)[C@H](O)[C@H]1O,1.06 ± 0.014,0.887 ± 0.12,1.015 ± 0.0071,0.941 ± 0.052,1.01 ± 0.21
